Assay results: PubChem BioAssay (NCI)
About 83,000 compounds went through this panel and 20% of them were active in at least one assay; those are over-represented in the sample as a whole.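 In brief: 96-well plates, 48 h treatment, single concentration, percent growth endpoint.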 A number with no mark means an inactive call. The source made the active and inactive calls. The calls were made as follows: active = growth percent below 10; inactive = the rest.

What was measured:
Test in all cases: NCI-60 one-dose screen, 48 h (100 = growth as untreated, 0 = no growth, -100 = all killed)
Details in all cases: 10 µM unless noted
[1] = tested on: HCT-15 colon
[2] = tested on: HT29 colon
[3] = tested on: SNB-75 CNS
[4] = tested on: SNB-19 CNS
[5] = tested on: U251 CNS
[6] = tested on: PC-3 prostate
[7] = tested on: SK-MEL-5 melanoma
[8] = tested on: UACC-62 melanoma
[9] = tested on: LOX IMVI melanoma
[10] = tested on: SK-MEL-28 melanoma

Row | SMILES | growth [1] | growth [2] | growth [3] | growth [4] | growth [5] | growth [6] | growth [7] | growth [8] | growth [9] | growth [10]
1 | COc1cc(C2CC(c3c(C)[n+]([O-])c4ccccc4[n+]3[O-])=NN2)cc(OC)c1OC (configuration not stated) | 97.3% | 120% | 99.4% | 101% | 99.6% | 102% | 96% | 105% | 98% | 116%
2 | OCc1c(-c2ccccc2)nc2sccn12 | 97.2% | 109% | 122% | 85.5% | 95.6% | 95.7% | 80.2% | 101% | 104% | 122%
3 | CCCCCCCCCCCCOB(OCCCCCCCCCCCC)OCCCCCCCCCCCC | 105% | 105% | 118% | 106% | 94.4% | 98.5% | 102% | 104% | 89.7% | 108%
4 | COC(=O)CCCCCN=Cc1c(O)c(O)c(C(C)C)c2cc(C)c(-c3c(C)cc4c(C(C)C)c(O)c(O)c(C=NCCCCCC(=O)OC)c4c3O)c(O)c12 | 17.2% | 4.21% (active) | 46.9% | 20.6% | 3.85% (active) | 14% | 32.3% | 25% | 13.7% | 33%
5 | CCN1C(=O)N(CC)C2Nn3c(s/c(=C\c4cccc(F)c4)c3=O)=NC21 (configuration not stated) | 56.6% | 39.1% | 6.29% (active) | 80.7% | 73.2% | 52.9% | 42.6% | 67.7% | 69.7% | 75.6%
6 | c1ccc(CCn2nnc3c(Nc4ccc(N5CCOCC5)cc4)ncnc32)cc1 | 70.7% | 81.3% | 84.8% | 95.7% | 93.3% | 65.1% | 81.8% | 85.8% | 97.4% | 104%
7 | C=CCN=C1NC(=O)/C(=C/c2cc(C(C)(C)C)c(O)c(C(C)(C)C)c2)S1 | 42.1% | 26.9% | 88.8% | 83.6% | 77% | 62.4% | 49.3% | 63.8% | 70.8% | 73.3%
8 | CC(=O)OCC1OC(OCC2OC(OC(C)=O)C(OC(C)=O)C(OC(C)=O)C2OC(C)=O)C(OC(C)=O)C(OC(C)=O)C1OC(C)=O (configuration not stated) | 96.7% | 103% | 92.8% | 100% | 92% | 93.5% | 94.2% | 92.2% | 95.7% | 104%
9 | Nc1c(C(=O)Nc2cccc(C(F)(F)F)c2)sc2nc3c(cc12)CCCCCC3 | 19.3% | 0.128% (active) | -34% (active) | 25.9% | -18.4% (active) | 52.4% | 25.8% | 23.9% | 21.5% | 10.4%
10 | CNC(=O)c1cc(Oc2ccc3c(c2)sc2nc(-c4ccc(Cl)cc4)cn23)ccn1 | 83.6% | 105% | 47.9% | 54% | 69.5% | 78.8% | 87.4% | 85.1% | 87.4% | 104%
11 | COC1=CC(c2ccc[nH]2)=N/C1=C\c1[nH]c(C)c(C(=O)CCCCC(=O)Nc2ccccc2)c1C | -3.38% (active) | -54.4% (active) | 46.8% | 64.2% | 1.79% (active) | -40.5% (active) | 84.7% | 101% | -71.8% (active) | 63.9%
12 | Cc1ccc(Cn2c(-c3cccs3)nc3ccccc32)cc1 | 81.7% | 92.7% | 62.2% | 95.1% | 85.5% | 72.2% | 82.4% | 85.4% | 82.5% | 111%
13 | O=C1N=C(c2c(-c3[nH]c(=O)c4ccc(Br)cc4c3O)c(O)c3ccccc3c2O)C(=O)c2cc(Br)ccc21 | -36.3% (active) | 25.7% | -35.8% (active) | 4.13% (active) | -57.9% (active) | -60.5% (active) | -9.06% (active) | -48.9% (active) | -67.5% (active) | -47.8% (active)
14 | COc1cc(-n2nc(C(=O)Nc3ccc(C(=O)O)cc3)nc2-c2ccccc2)cc(OC)c1OC | 89.3% | 103% | 94.1% | 91.9% | 102% | 71.3% | 107% | 95.1% | 101% | 115%
15 | CCN(Cc1ccc(CN(CC)C(=O)C(Cl)(Cl)Cl)cc1)C(=O)C(Cl)(Cl)Cl | 94.2% | 77.5% | 87.7% | 106% | 91.6% | 64.9% | 71.2% | 82.7% | 78.3% | 96.2%
16 | CCn1cc(C(=O)O)c(=O)c2cc(F)c(N3CCN(S(=O)(=O)c4ccc(Cl)cc4Cl)CC3)cc21 | 7.58% (active) | 1.87% (active) | 74.8% | 26.2% | 12.1% | 1.6% (active) | -55% (active) | 16.1% | -35.4% (active) | 107%
17 | Cc1cc(NC(=O)COC(=O)c2sc3cc(F)ccc3c2Cl)no1 | 106% | 114% | 104% | 103% | 106% | 101% | 110% |  | 103% | 121%
18 | CCc1cccc(C)c1NC(=O)c1sc2nc3c(cc2c1N)C(=O)CCC3 | 32.8% | 6.1% (active) | -2.83% (active) | 67.9% | 2.81% (active) | 23.3% | 17% |  | 37.9% | 42.9%
19 | NC(N)=NC(N)=Nc1ccccc1-c1ccccc1 | 108% | 112% | 97.4% | 111% | 106% | 103% | 107% |  | 102% | 109%
20 | O=C(c1ccncc1)N1N=C(c2ccc(Cl)cc2)CC1c1c[nH]c2ccccc12 (configuration not stated) | 93.6% | 101% | 82.4% | 105% | 93.4% | 82.8% | 93.3% | 90.5% | 86.9% | 107%
21 | CCN(CC)CCCNc1nc(C)cc(Nc2ccc3nc(C)cc(N)c3c2)n1 | 105% | 92.5% | 90.9% | 108% | 100% | 76% | 112% |  | 95.6% | 111%
22 | ClC1=C(Cl)C(Cl)=C(Cl)C1=Cc1ccc(Cl)cc1Cl | -56.5% (active) | 10.1% | -45.6% (active) | -6.26% (active) | -75.1% (active) | -16.5% (active) | -88.1% (active) |  | -95% (active) | -28.5% (active)
23 | O=C1Nc2cc(Cl)ccc2/C1=C/c1ccc(N2CCOCC2)s1 | 112% | 97.3% | 101% | 86.6% | 96.7% | 92.5% | 104% | 103% | 106% | 114%
24 | COc1cccc(/C=C2\SC(N3CCN(c4ccccn4)CC3)=NC2=O)c1 | 105% | 84.7% | 102% | 99.4% | 105% | 88.9% | 97.1% |  | 94.7% | 
25 | CCCCCCCCCCCCNC(=S)N/N=C/c1ccc(Cl)c(Cl)c1 | 87.2% | 82.2% | 96.8% | 114% | 108% | 107% | 99% | 95.5% | 120% | 104%
26 | NS(=O)(=O)c1ccc(CN2C(=O)c3cccc4cccc(c34)C2=O)cc1 | 88.5% | 102% | 83.9% | 100% | 99% | 93.3% | 96.8% |  | 96.2% | 113%
27 | O=S(=O)(NCCNc1nccc(-c2c(-c3ccccc3)nc3sccn23)n1)c1ccc(O)cc1 | 47.9% | 21.4% | 28.7% | 56.5% | 41.5% | 57.9% | 7.89% (active) | 52.4% | 31.4% | 47.6%
28 | CCCCC[C@@H]1Cc2cc(O)c(C(=O)O)c3c2[C@H](C[C@@]2(CCCO2)O3)O1 | 112% | 113% | 98.1% | 107% | 105% | 101% | 111% | 110% | 93.6% | 109%
